In test [1] the target is T1, Serine/threonine-protein kinase Nek9 (Homo sapiens) (UniProt Q8TD19).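 Note: each value is a mean percent inhibition of NEK9.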
T1 sequence (whole entry): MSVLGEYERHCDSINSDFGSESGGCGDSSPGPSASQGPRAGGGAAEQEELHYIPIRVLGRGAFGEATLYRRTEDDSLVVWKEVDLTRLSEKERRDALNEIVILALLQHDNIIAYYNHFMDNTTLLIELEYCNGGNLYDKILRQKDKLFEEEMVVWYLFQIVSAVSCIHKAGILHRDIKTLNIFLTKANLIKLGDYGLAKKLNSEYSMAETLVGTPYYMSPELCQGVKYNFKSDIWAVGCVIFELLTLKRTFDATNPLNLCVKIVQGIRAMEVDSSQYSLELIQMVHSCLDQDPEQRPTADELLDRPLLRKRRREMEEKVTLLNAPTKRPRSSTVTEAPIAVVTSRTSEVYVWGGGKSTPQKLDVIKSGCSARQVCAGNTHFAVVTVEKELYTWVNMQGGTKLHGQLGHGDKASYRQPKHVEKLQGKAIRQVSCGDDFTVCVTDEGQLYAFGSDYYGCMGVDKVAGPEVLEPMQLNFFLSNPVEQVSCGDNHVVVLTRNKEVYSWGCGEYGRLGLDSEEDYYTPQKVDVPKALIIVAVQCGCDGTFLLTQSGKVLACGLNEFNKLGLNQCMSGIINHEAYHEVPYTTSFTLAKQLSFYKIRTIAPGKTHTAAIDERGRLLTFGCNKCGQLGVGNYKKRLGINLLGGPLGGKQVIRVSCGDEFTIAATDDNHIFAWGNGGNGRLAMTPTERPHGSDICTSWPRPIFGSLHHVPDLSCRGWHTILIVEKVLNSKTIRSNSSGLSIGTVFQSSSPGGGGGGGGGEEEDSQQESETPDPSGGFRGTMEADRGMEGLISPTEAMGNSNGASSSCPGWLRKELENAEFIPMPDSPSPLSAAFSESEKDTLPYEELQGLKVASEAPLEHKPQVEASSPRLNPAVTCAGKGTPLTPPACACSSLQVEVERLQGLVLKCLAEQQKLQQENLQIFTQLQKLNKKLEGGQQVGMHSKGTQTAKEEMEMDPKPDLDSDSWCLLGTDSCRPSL
The settings on record: at 1 µM.

The target of test [2] is Serine/threonine-protein kinase PLK1 (Homo sapiens) (UniProt P53350). The settings on record: at 0.1 µM.
Sequence of Serine/threonine-protein kinase PLK1 (Homo sapiens) (P53350 whole entry): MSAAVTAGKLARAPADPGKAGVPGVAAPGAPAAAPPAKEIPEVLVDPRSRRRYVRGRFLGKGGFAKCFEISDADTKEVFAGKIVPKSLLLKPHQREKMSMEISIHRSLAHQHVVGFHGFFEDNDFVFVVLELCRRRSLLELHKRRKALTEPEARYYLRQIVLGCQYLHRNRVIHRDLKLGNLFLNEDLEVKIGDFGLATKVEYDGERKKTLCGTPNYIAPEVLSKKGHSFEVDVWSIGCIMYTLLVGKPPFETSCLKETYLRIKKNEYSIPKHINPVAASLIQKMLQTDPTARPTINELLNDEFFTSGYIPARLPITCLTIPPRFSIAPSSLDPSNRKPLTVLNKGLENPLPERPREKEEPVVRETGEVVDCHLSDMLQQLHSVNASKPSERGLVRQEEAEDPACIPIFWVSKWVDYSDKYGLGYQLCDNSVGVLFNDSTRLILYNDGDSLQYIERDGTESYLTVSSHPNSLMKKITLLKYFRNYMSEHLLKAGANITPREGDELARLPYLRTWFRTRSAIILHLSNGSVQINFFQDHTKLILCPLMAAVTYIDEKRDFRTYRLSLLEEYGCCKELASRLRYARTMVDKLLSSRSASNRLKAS
Test [3] has the same target. Particulars: at 1 µM.
Test [4] addresses T2, Dual specificity protein kinase TTK (Homo sapiens) (UniProt P33981).
T2 sequence (whole entry): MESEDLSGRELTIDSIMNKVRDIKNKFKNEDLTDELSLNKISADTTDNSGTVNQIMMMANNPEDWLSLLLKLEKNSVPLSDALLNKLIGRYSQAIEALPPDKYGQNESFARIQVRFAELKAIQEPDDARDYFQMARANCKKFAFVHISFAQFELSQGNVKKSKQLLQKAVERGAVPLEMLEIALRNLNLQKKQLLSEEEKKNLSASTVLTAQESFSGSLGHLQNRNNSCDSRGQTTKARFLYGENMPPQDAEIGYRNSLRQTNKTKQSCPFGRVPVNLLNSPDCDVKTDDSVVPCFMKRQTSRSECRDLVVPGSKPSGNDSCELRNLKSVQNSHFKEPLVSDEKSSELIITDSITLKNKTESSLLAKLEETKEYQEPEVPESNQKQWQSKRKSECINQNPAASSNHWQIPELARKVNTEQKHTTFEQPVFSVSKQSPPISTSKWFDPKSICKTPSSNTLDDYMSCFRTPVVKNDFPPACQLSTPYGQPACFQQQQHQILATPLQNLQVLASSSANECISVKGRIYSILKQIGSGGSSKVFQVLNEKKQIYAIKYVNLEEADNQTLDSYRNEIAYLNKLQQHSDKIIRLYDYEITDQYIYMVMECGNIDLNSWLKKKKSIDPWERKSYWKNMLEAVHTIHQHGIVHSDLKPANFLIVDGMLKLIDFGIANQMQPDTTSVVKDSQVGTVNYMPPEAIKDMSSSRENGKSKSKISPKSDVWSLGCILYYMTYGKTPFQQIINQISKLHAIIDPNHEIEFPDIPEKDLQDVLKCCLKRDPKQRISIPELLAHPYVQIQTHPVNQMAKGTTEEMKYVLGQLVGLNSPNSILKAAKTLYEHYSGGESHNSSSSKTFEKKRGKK
The settings on record: at 0.1 µM.

In test [5] the test system is T3, Receptor-type tyrosine-protein kinase FLT3 (Homo sapiens), P36888 [D835Y].
T3 sequence (whole entry): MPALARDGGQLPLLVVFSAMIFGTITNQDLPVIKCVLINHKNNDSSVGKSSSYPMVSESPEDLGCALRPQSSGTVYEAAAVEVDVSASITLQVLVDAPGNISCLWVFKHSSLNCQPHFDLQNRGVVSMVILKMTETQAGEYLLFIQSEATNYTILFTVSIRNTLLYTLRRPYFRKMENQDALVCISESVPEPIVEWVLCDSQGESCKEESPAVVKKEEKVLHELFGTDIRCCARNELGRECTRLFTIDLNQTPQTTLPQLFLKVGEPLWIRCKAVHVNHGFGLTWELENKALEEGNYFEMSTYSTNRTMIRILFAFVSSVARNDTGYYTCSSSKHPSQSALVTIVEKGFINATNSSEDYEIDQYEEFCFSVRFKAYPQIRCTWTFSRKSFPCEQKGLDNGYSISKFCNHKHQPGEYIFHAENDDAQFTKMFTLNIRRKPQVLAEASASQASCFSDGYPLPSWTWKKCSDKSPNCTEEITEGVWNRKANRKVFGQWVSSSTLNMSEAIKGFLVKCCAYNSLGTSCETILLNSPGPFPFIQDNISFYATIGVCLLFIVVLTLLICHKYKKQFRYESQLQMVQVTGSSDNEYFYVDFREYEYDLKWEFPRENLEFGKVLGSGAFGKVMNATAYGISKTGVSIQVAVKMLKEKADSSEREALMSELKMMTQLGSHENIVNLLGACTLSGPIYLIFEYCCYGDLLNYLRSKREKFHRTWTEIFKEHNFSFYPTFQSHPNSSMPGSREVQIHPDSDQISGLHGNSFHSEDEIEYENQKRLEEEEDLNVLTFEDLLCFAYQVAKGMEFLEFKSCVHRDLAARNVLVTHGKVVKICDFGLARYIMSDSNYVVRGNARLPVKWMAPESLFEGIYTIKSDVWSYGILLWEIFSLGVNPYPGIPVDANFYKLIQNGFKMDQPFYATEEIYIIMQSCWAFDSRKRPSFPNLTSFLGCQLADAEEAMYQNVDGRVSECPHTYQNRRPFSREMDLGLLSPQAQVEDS
Particulars: at 1 µM.

In test [6] the target is Vascular endothelial growth factor receptor 3 (Homo sapiens) (UniProt P35916). The settings on record: at 0.1 µM.
Sequence of Vascular endothelial growth factor receptor 3 (Homo sapiens) (P35916 whole entry): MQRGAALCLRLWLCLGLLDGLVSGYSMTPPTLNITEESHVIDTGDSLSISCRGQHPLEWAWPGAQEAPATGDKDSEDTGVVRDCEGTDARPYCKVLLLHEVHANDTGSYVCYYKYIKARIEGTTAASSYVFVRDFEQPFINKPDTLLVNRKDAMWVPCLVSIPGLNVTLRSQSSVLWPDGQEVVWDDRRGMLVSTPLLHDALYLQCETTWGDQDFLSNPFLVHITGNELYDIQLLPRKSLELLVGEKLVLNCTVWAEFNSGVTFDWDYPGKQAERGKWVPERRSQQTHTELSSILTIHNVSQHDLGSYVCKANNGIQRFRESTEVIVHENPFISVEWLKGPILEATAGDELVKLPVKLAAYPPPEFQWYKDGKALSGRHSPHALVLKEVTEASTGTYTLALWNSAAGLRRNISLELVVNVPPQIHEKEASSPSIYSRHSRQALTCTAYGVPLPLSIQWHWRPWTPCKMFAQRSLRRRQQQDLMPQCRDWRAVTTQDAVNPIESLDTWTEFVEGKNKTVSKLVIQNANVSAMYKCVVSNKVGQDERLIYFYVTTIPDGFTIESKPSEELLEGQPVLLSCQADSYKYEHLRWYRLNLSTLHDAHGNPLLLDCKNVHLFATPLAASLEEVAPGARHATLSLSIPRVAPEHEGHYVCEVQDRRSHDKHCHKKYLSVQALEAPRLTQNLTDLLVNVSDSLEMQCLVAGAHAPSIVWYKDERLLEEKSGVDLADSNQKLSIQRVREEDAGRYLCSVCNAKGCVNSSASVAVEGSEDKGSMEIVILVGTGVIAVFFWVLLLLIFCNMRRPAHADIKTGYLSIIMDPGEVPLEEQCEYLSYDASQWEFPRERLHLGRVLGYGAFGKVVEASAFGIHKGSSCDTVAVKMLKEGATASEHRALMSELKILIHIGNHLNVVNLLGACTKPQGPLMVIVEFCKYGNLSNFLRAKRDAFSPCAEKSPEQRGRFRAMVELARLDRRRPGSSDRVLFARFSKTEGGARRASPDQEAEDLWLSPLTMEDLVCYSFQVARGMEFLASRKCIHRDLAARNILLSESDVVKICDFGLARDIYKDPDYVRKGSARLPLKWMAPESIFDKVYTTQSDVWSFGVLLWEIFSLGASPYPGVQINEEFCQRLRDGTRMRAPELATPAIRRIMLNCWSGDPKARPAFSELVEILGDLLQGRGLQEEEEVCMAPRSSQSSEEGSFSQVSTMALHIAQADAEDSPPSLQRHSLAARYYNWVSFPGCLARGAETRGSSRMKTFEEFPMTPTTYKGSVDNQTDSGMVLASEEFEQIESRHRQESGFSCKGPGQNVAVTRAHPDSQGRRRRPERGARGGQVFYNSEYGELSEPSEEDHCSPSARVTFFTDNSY
For test [7], the target named is Macrophage colony-stimulating factor 1 receptor (Homo sapiens) (UniProt P07333). Particulars: at 0.1 µM.
Sequence of Macrophage colony-stimulating factor 1 receptor (Homo sapiens) (P07333 whole entry): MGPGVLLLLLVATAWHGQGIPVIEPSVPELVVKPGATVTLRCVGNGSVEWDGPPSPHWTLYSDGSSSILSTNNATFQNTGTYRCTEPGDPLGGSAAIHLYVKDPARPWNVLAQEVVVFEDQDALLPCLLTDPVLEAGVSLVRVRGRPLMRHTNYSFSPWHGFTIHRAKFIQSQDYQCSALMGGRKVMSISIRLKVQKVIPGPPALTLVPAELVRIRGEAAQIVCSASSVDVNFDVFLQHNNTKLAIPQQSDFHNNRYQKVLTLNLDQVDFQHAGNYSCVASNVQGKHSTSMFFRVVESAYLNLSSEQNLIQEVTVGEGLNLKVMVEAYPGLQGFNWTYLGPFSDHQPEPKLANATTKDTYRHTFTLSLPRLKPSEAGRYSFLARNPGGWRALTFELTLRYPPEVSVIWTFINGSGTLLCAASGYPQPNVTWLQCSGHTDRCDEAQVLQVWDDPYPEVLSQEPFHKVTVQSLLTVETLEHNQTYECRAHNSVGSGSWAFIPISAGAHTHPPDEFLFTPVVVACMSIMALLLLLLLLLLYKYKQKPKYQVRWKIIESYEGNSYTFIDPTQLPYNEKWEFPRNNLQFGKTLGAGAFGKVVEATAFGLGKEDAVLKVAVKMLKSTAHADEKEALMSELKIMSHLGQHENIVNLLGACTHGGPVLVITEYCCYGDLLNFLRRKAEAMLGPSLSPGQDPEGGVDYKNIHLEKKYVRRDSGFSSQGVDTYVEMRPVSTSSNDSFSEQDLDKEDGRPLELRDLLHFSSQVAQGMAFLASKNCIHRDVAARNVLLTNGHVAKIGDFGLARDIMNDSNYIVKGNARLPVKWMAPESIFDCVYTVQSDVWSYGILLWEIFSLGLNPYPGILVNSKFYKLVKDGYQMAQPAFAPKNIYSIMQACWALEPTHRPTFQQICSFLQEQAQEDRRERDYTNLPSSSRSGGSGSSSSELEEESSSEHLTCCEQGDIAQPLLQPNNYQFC
The target is the same in test [8]. Particulars: at 1 µM.
Test [9] addresses Tyrosine-protein kinase Fyn (Homo sapiens) (UniProt P06241). The settings on record: at 0.1 µM.
In test [10] the target is Vascular endothelial growth factor receptor 3 (Homo sapiens) (UniProt P35916). Particulars: at 1 µM.

This is an account of results in ChEMBL document CHEMBL1961873, “Compounds: GSK PKIS; Assays: Nanosyn kinase panel” (2012).

Sequence of Tyrosine-protein kinase Fyn (Homo sapiens) (P06241 2-537 limits assumed): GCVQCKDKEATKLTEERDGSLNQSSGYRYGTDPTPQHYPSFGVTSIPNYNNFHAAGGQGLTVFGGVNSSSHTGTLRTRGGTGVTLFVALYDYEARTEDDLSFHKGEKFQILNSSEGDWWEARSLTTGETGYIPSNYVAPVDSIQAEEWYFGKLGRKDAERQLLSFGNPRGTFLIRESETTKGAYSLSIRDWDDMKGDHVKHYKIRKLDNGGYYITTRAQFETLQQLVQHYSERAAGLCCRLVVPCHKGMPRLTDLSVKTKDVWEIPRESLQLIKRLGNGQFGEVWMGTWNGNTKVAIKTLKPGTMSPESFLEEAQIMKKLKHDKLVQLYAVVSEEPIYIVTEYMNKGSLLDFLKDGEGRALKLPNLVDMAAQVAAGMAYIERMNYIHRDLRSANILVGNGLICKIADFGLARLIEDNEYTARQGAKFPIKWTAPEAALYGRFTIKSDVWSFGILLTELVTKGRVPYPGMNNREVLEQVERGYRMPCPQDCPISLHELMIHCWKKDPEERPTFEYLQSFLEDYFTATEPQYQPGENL

`Cc1ccc(NC(=O)c2ccnc(N3CCCC3)c2)cc1-c1ccc(C(=O)NCC2CC2)cc1`: the inhibition (as a rule, the drop in the measured response relative to a control, in per cent) in test [1] was 6.52%; in test [2], 3.7%; in [3], 4.57%; in test [4] it was 15.4%; in [5] it was 1.51%; in test [6], -7.96%. Moreover, the inhibition is 1.57% in test [7], 2.74% in test [8] and -2.42% in test [9].

For the compound `CN1CCC(C(=O)Nc2n[nH]c3nnc(-c4ccccc4)cc23)CC1`, the inhibition is 19.2% in [1]; 6.37% in test [2]; 4.03% in test [3]; 12.6% in [4]; -2.63% in test [5]; 2.1% in test [6]. Further, the inhibition came to 3.3% in test [10], 0.38% in [7], 3.05% in test [8] and 0.66% in test [9].

On to `CCn1c(-c2nonc2N)nc2c(C#CC(C)(C)O)nc(OC[C@@H](N)c3ccccc3)cc21`, for which the inhibition was -5.29% in test [1]; 7.34% in test [2]; 0.17% in test [3]; -3.32% in [4]; 2.58% in test [5]; 17.4% in test [6]. The inhibition in test [10] is 68.9%; in test [7], -0.21%; in [8] it was -0.91%; in [9], 2.28%.

For `O=C(Nc1n[nH]c2nc(-c3ccco3)c(Br)cc12)C1CC1`, the inhibition in [1] was determined as 3.52%; in [2] it was 4.46%; in test [3], 4.35%; in test [4], 4.94%; in test [5] it was 5.36%; in [6], 1.95%. Further, the inhibition was determined as 9.43% in [10], 0.44% in test [7], 1.78% in [8] and 3.33% in test [9].

As to `Nc1nc(-c2ccc3c(c2)C(=Cc2cc(Br)c(O)c(Br)c2)C(=O)N3)cs1`, the inhibition in test [1] worked out at 8.59%; in test [2], 0.43%; in test [3], 3.62%; in test [4], 2.39%; in test [5], 3.47%; in [6], 4.68%. In addition, the inhibition in test [10] is 6.47%; in test [7], -1.81%; in test [8], 2.56%; in test [9], -0.03%.

In the case of `[O-][S+]1CCN(Cc2ccc(-c3ccc4ncnc(Nc5ccc(OCc6ccccc6)c(F)c5)c4c3)o2)CC1`, the inhibition in [1] was 4.38%; in [2] it was 2.17%; in test [3] it was 1.22%; in test [4], 5.89%; in test [5], 1.92%; in test [6], -0.55%. The inhibition worked out at 0.47% in test [10], 0.26% in test [7], 3.3% in test [8] and 0.67% in test [9].

As for `Fc1cccc(COc2ccc(Nc3ncnc4cc(-c5ccc[nH]5)sc34)cc2Cl)c1`, the inhibition in test [1] stood at 9.08%; in test [2], 3.81%; in test [3], 3.54%; in test [4] it was 9.76%; in test [5] it was 1.35%; in test [7] it was 0.63%. The inhibition is 8.96% in [8] and -2.98% in [9].

Take `COc1ccc(-c2coc3ncnc(N)c23)cc1`: the inhibition was 6.24% in test [1]; 3.82% in test [2]; 3.47% in test [3]; 10.9% in test [4]; -3.79% in [5]; 0.69% in test [6]. Moreover, the inhibition in [10] was -0.08%; in test [7], 4.17%; in test [8], 2.83%; in [9] it was 0.65%.

As to `COC(=O)Nc1nc2cc(Oc3ccc(NC(=O)Nc4cccc(C(=O)O)c4)cc3)ccc2[nH]1`, the inhibition in test [1] is 1.76%; in [2] it was 0.16%; in [3], 0.8%; in [4], 1.59%; in test [5], 4.78%; in test [10], -5.74%. The inhibition in [7] was 3.75%; in [8], 8.4%; in test [9] it was -5.06%.
